In assay [1] the test system is Wnt5a (protein binding on small-molecule microarray). The experiment in a line: small molecules binding Wnt5a protein – biophysical, small-molecule microarray, 635/667 nm fluorescence, primary screen (AID 1142).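 Also: fluorescence read at 667 nm with signal to noise per printed feature.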 As to conditions: 635 nm fluorescence, higher = more signal.
A short description of assay [2]: ATP-based viability of Huh7 replicon cells – cell-based, CellTiter-Glo luminescence, basal, 48 h, cytotoxicity control for HCV replication inhibitor project, primary screen (AID 1143).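 Also: Huh7 hepatoma cells carrying a hepatitis C replication reporter with no stimulus; test concentration not given here.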 Conditions: higher = more signal, called active from +8 up or from −8 down.
Assay [3] is described as follows: Pseudomonas biofilm growth suppression – PAO1 strain, BacTiter-Glo luminescence, LB-PBS, primary screen (AID 1144). Conditions: P. aeruginosa PAO1 biofilm, 12 h, higher = more signal.
A short description of assay [4]: basal CRE-LacZ reporter activity in PC12 – cell-based, unstimulated, primary screen (AID 1145). As to conditions: no forskolin, luminescence, 4.5 h, higher = more signal, called active from +8 up or from −8 down.
Assay [5] can be described thus: forskolin-driven CRE-LacZ activity in PC12 – cell-based, CRE-LacZ reporter, forskolin-stimulated, primary screen (AID 1146).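 Also: PC12 cells with 6xCRE LacZ reporter stimulated by forskolin 10 µM; beta-galactosidase reporter signal reflecting CREB driven transcription.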 As to conditions: luminescence, 4.5 h, higher = more signal, called active from +8 up or from −8 down.
Assay [6] deals with Streptavidin (Streptomyces avidinii) (UniProt P22629). The experiment in a line: compounds binding control protein streptavidin – biophysical, small-molecule microarray, 635/667 nm fluorescence, artefact control for SMM compound annotation, primary screen (AID 1147).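 Also: signal reflects streptavidin binding to arrayed compounds as a control protein.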 As to conditions: higher = more signal.
Sequence of Streptavidin (Streptomyces avidinii) (P22629 whole entry, looked up): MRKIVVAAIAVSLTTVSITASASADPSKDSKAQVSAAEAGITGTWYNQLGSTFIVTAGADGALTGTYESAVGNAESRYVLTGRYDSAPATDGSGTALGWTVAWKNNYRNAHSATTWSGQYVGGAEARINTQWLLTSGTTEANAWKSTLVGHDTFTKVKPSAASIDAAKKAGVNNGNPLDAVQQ
Assay [7] can be described thus: probe aInhba binding on compound microarray – biochemical, small-molecule microarray, 635/667 nm fluorescence, primary screen (AID 1148).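 Also: score merges 667nm spot fluorescence with signal-to-noise for antibody binding to printed compounds.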 Conditions: higher = more signal.
The target of assay [8] is Torsin-1A (Homo sapiens) (UniProt O14656). The experiment in a line: TOR1A wild-type binding on microarray – cell lysate, small-molecule microarray, lysate, 635/667 nm, primary screen (AID 1149). Conditions: COS7 hTOR1A-WT lysate, 635 nm fluorescence, higher = more signal.
Sequence of Torsin-1A (Homo sapiens) (O14656 whole entry, looked up): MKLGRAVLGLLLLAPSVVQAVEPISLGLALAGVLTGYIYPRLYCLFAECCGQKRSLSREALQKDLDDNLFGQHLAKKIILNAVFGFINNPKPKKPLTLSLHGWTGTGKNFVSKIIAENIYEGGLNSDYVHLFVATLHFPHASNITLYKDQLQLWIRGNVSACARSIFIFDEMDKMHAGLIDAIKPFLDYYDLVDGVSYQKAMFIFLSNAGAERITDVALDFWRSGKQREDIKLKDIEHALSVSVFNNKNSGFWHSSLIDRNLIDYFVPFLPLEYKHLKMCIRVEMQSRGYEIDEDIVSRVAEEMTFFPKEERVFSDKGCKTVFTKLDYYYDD
Assay [9] has the same target. The experiment in a line: torsin A mutant lysate binding on microarrays – cell lysate, small-molecule microarray, COS7 lysate, 635/667 nm fluorescence, primary screen (AID 1150).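 Also: score pools 667 nm emission and signal to noise measuring lysate protein binding.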 Conditions: COS7 hTOR1A mutant lysate, 635 nm fluorescence, higher = more signal.
Assay [10] deals with Sonic hedgehog protein (Shh). The experiment in a line: Sonic hedgehog microarray binding compounds – biochemical, small-molecule microarray, 635/667 nm fluorescence, primary screen (AID 1151).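 Also: Shh protein binding to compounds spotted on small-molecule microarray slides; score combines spot fluorescence intensity with signal-to-noise across triplicate slides.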 Conditions: 635 nm fluorescence, higher = more signal.
Assay [11] can be described thus: optical density shifts of acrAB sulA E. coli – strain DRC41, OD650, 48 h, E. coli filamentation inducer project, primary screen (AID 1152).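 Also: E. coli MC1000 strain DRC41 lacking acrAB efflux pump and sulA.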 As to conditions: higher = more signal, called active from +8 up or from −8 down.
Assay [12] in a line: probe aLefty1 binding on compound microarray – biochemical, small-molecule microarray, 635/667 nm fluorescence, primary screen (AID 1153).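 Also: score merges spot fluorescence with signal-to-noise ratio from the scanned slide images.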 As to conditions: higher = more signal.
Assay [13] in a line: plasmodial surface anion channel blockers, osmotic lysis – cell-based, P. falciparum Indochina, OD700, 1 h, primary screen (AID 1154). Conditions: P. falciparum Indochina infected RBC osmotic lysis, higher = more signal, called active from +8 up or from −8 down.
Assay [14] can be described thus: plasmodial surface anion channel blockers, osmotic lysis – cell-based, P. falciparum Indochina, OD700, 2 h, primary screen (AID 1155).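 Also: lysis reports solute entry through the parasite surface anion channel PSAC.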 Conditions: P. falciparum Indochina infected erythrocytes, higher = more signal, called active from +8 up or from −8 down.
A short description of assay [15]: changes in parasitized red cell lysis, either direction – P. falciparum Indochina, OD700, 3 h, PSAC antagonist project, primary screen (AID 1156). Conditions: P. falciparum-infected erythrocytes, osmotic lysis, higher = more signal, called active from +8 up or from −8 down.
Assay [16] is described as follows: plasmodial surface anion channel blockers, osmotic lysis – cell-based, P. falciparum Indochina, OD700, 18 h, primary screen (AID 1157). Conditions: P. falciparum Indochina infected erythrocytes, osmotic lysis OD700, 18 h; higher = more signal, called active from +8 up or from −8 down.
A short description of assay [17]: S6 kinase pathway phospho-S6 level changes – cell-based, A549, cytoblot, luminescence, serum-stimulated, primary screen (AID 1158).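 Also: serum-stimulated A549 lung adenocarcinoma cells; signal is phosphorylated S6 detected by cytoblot immunostaining with HRP secondary.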 As to conditions: 5 h, higher = more signal.
Assay [18] has as its target NADPH oxidase 2 (Homo sapiens) (UniProt P04839). The experiment in a line: compounds shifting NOX2 Amplex Red fluorescence – cell-based, HEK293-NOX2, PMA-stimulated, NOX inhibitor project, primary screen (AID 1159). Also: test concentration not given here. Conditions: 45 min, higher = more signal, called active from +8 up or from −8 down.
Assay [19] addresses NADPH oxidase 4 (Homo sapiens) (UniProt Q9NPH5). The experiment in a line: compounds shifting NOX4 Amplex Red fluorescence – cell-based, HEK293-NOX4, tetracycline-induced, NOX inhibitor project, primary screen (AID 1160). Conditions: HEK293-NOX4, Amplex Red H2O2 fluorescence, 45 min; higher = more signal, called active from +8 up or from −8 down.
For assay [20], the target named is NADPH oxidase 5 (Homo sapiens) (UniProt Q96PH1). The experiment in a line: compounds shifting NOX5 Amplex Red fluorescence – cell-based, HEK293-NOX5, NOX inhibitor project, primary screen (AID 1161). Conditions: HEK293-NOX5, ionomycin, 45 min, higher = more signal.
Sequence of NADPH oxidase 5 (Homo sapiens) (Q96PH1 whole entry, looked up): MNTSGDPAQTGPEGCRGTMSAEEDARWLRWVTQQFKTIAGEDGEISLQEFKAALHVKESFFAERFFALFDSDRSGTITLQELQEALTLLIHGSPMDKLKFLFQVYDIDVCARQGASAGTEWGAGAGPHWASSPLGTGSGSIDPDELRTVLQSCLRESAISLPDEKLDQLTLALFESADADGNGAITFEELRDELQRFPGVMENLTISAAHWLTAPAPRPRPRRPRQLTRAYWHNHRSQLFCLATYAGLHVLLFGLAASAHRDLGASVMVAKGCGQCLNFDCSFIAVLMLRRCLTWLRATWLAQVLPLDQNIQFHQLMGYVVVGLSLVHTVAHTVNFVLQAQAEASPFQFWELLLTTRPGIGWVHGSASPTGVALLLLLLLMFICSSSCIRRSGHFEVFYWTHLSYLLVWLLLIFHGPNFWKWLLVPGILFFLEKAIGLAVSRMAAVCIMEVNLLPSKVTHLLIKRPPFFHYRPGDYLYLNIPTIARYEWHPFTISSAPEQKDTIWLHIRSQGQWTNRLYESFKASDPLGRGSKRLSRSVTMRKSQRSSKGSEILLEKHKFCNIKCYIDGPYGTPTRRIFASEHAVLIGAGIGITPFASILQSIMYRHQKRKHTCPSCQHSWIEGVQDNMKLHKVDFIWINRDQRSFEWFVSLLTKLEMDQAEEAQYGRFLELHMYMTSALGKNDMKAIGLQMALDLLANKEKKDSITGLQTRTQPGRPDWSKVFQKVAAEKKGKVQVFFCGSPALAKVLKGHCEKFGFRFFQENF

Active and inactive are the calls of the source. Unless noted, no rule for the calls is given here.

Sequence of NADPH oxidase 4 (Homo sapiens) (Q9NPH5 whole entry, looked up): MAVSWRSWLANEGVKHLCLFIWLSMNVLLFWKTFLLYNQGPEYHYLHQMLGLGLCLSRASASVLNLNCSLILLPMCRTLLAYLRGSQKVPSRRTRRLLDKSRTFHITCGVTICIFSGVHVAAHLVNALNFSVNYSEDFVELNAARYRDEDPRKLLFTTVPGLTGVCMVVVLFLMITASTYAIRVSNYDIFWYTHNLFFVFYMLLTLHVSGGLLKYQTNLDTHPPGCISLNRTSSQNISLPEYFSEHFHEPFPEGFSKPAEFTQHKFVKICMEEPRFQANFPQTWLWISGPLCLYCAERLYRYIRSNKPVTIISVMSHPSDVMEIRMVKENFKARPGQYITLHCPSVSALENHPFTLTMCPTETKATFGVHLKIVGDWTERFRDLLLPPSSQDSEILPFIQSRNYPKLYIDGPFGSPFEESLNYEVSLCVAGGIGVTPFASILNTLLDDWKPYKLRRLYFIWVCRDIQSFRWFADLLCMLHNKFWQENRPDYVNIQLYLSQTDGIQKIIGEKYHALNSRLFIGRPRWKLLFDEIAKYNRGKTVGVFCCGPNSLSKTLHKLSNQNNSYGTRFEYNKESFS
Sequence of NADPH oxidase 2 (Homo sapiens) (P04839 whole entry, looked up): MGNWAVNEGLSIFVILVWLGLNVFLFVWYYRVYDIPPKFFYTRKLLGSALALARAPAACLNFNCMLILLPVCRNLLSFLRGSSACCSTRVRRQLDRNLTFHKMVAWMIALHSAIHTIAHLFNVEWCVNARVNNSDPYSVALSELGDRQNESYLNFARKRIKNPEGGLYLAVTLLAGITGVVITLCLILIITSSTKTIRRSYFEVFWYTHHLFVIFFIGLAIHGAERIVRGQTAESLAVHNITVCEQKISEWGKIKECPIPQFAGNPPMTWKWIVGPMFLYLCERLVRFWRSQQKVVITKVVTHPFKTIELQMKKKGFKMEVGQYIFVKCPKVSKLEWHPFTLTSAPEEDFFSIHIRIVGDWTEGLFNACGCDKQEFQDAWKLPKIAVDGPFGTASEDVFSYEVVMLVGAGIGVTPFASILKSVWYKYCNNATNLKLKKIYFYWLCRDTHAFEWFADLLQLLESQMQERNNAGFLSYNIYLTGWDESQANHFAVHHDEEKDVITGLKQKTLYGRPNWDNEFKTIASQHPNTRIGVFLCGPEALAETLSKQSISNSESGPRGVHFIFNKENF

With `COC(=O)[C@@H]1CC[C@H](C)[C@@H](c2ccc(C)cc2)N1C(=O)c1ccc(C=NO[C@@H](C)c2cc(-c3c(C)cc(C)cc3C)no2)cc1`, the composite z-score was 0.153 in assay [1]; 0.152 in assay [6]; -0.0986 in assay [7]; 1.62 in [8]; 0.763 in [9]; 0.707 in assay [10]. Besides, the composite z-score in [12] is -0.242. The z-score was -1.31 (inactive) in assay [2]; 0.209 (inactive) in assay [3]; -0.0591 (inactive) in assay [4]; -0.187 (inactive) in assay [5]; 0.934 (inactive) in [11]; 1.12 (inactive) in assay [13]. Besides, the z-score is 0.804 (inactive) in [14]; 0.894 (inactive) in [15]; 0.662 (inactive) in assay [16]; 0.677 in assay [17]; 0.564 (inactive) in assay [18]; 0.945 (inactive) in assay [19]. The z-score in assay [20] turned out to be 0.406.
Take `CCOC(=O)NN=C1C[C@@H](O)[C@@H](O)[C@@H]2[C@@H]3C(=O)N(C[C@@H]4CCCO4)C(=O)[C@@H]3CC[C@H]12`: the composite z-score in assay [1] was 0.0534; in [6], -0.319; in assay [7], -0.004; in assay [8], 0.715; in [9], 0.577; in assay [10], 0.225. In assay [12], this compound came in with a composite z-score of -0.147. Besides, the z-score in assay [2] is 0.587 (inactive); in [3] it was -0.973 (inactive); in assay [4], -0.926 (inactive); in assay [5], -0.0875 (inactive); in [11], 0.138 (inactive); in assay [13], -0.133 (inactive). The z-score in [14] was -0.121 (inactive); in assay [15], -0.497 (inactive); in assay [16] it was -0.235 (inactive); in assay [17], 0.0411; in assay [18] it was 0.192 (inactive); in assay [19], 0.433 (inactive). In addition, the z-score in [20] was -0.468.
Consider `CC[C@@H](c1ccccc1)n1c(=O)n2n(c1=O)[C@H]1[C@H](O)[C@@H]3O[C@@H]3C(=NOCc3ccccc3)[C@H]1CC2`, for which the composite z-score in [1] is 0.0576; in assay [6] it was 0.347; in assay [7], -0.0131; in assay [8], 0.106; in assay [9], 0.223; in [10], 1.05. The composite z-score in assay [12] stood at 0.0004. Further, the z-score is -3.91 (inactive) in assay [2]; 0.479 (inactive) in assay [3]; 0.248 (inactive) in [4]; 0.706 (inactive) in assay [5]; -1.08 (inactive) in assay [11]; 2.18 (inactive) in assay [13]. The z-score is 0.0656 (inactive) in assay [14]; 1.1 (inactive) in assay [15]; 0.454 (inactive) in assay [16]; 0.3 in assay [17]; 1.55 (inactive) in assay [18]; -0.989 (inactive) in assay [19]. Besides, the z-score in assay [20] was 1.21.
Turning to `COC(=O)CC=C[C@@H](C)[C@@H](C=NOC(C)CN1CCCCc2nc(C)c(C)cc21)OC` (stereo not given in full), the composite z-score in assay [1] is 0.263; in assay [6] it was 0.405; in [7], -0.239; in [8], 3.19; in assay [9] it was 2.65; in [10], 1.79. The composite z-score in assay [12] was -0.0501. Also, the z-score in [2] was -0.211 (inactive); in assay [3] it was 0.763 (inactive); in assay [4] it was 1.41 (inactive); in assay [5], 0.802 (inactive); in assay [11], -0.0952 (inactive); in assay [13], 1.78 (inactive). Also, the z-score in assay [14] was 0.322 (inactive); in assay [15], -0.29 (inactive); in [16], 0.441 (inactive); in assay [17], -0.637; in [18], -2.01 (inactive); in assay [19] it was -0.392 (inactive). In addition, in assay [20], the z-score was -1.52.
Regarding `CON=C[C@@H](OC)[C@H](C)C=CCC(=O)OC`, the composite z-score was -0.115 in [1]; -0.0172 in [6]; -0.0762 in [7]; 0.752 in assay [8]; -0.0215 in assay [9]; 0.183 in assay [10]. This compound gave a composite z-score in assay [12] of -0.316. Besides, the z-score in assay [2] is -0.569 (inactive); in assay [3] it was 0.157 (inactive); in assay [4], 0.257 (inactive); in assay [5], 0.034 (inactive); in assay [11], -2.24 (inactive); in assay [13], 0.0283 (inactive). The z-score in [14] was 0.325 (inactive); in [15] it was -0.779 (inactive); in assay [16], 0.22 (inactive); in [17], 0.279; in assay [18] it was 0.592 (inactive); in assay [19], 0.358 (inactive). Besides, the z-score in assay [20] is -0.945.
